Screening results as filed in PubChem BioAssay.
Most compounds without a hit are left out; they make up all but 0.62% or so of the library.
gsp antagonist – antagonizes gsp, the McCune-Albright syndrome mutation. gsp-mutant cells, cAMP HTRF, 30 min. Potency, µM (doses to about 76.9 µM), inactives show top-dose activity change, negative = inhibition, actives largely listed as inhibitors. AID 624288. 340,000 compounds, 0.4% hits; calls by dose curve; cell line not stated here;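 note: intracellular cAMP measured with PDE inhibitor Ro 20-1724 present during compound exposure; % is set by controls: 0 for no effect and ±100 for the full control effect; nearly all actives have a fitted effect of over 65% in size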
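G418-selected cells were plated in DMEM/10% FBS for 16-24 h at 37C, then treated with compounds plus the PDE inhibitor […] (300 uM solution added) for 30 min at 37C. Intracellular cAMP was measured by HTRF after 30 min lysis at room temperature.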
gsp agonist – activates gsp, the McCune-Albright syndrome mutation | gsp mutant cells, cAMP HTRF, 30 min | Potency, µM (series often up to 76.9 µM), inactives show at the highest dose activation (cAMP increase), hits mostly activators | 340,000 compounds, 0.13% hits | AID 624287; active = well fitted activation curve with a large enough effect; inconclusive = small, poorly fitted or top-dose-only effect, or another doubt; inactive = no such curve, though single readings can be large or run the other way; cell line not stated here;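 note: phosphodiesterase inhibitor Ro 20-1724 added with compounds to block cAMP breakdown; nearly all actives have a fitted effect of over 60% in size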
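Cells in DMEM/10% FBS with G418 were pretreated with compounds in DMSO plus […] (300 uM stock) for 30 min at 37C. cAMP was measured by HTRF (cAMP-d2 plus anti-cAMP antibody-K) after 30 min at room temperature.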
ASM inhibitor – inhibitors of human secretory acid sphingomyelinase. placental ASM, HMU-PC fluorogenic substrate, 60 min. Potency, µM (highest dose often 57.5 µM), without a hit: top-dose activity change, negative = inhibition, most hits filed as inhibitors. 340,000 compounds, 0.006% hits; active = well fitted inhibition curve with a large enough effect; inconclusive = small, poorly fitted or top-dose-only effect; inactive = no such curve, though single readings can be large or run the other way
Target sequence (P17405 47-631 limits assumed): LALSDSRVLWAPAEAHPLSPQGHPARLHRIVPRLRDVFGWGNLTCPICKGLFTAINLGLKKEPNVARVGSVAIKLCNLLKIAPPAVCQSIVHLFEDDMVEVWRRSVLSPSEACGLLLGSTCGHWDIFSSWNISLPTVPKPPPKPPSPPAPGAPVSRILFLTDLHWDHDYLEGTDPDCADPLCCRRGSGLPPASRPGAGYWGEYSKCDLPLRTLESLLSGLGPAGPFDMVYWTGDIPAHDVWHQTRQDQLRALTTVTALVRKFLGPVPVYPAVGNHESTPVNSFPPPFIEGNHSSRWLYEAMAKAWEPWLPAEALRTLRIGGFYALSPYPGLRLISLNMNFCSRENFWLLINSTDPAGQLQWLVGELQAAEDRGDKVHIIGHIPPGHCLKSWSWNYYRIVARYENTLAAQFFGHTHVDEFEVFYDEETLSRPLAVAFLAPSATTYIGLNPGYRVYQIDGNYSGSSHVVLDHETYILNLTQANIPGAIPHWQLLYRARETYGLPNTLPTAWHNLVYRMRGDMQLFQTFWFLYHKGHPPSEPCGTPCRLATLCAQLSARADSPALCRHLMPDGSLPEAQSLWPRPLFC
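Steps: dispense placental human ASM, pin compound, wait 10 min at room temperature, add HMU-PC0 substrate at 9 uM final, incubate 60 min at 37 °C, add stop solution raising pH to 10, read fluorescence.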
BCR signal inh – blocks chronic active B-cell receptor signaling; ABC-DLBCL IkBa-CBG/CBR reporter, luminescence ratio, 4 h; Potency, µM (series often up to 46.1 µM), inactives show at the highest dose activity change, negative = inhibition, actives largely listed as inhibitors; 340,000 compounds, 0.05% hits; AID 493014; active = well fitted inhibition curve with a large enough effect in the signal ratio, with a control signal flat, not every such curve was filed as active; inconclusive = small, poorly fitted or top-dose-only effect, or effect the other way, or a change in a side signal; the % refers to the signal ratio;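 note: plate controls were basal doxycycline-induced cells for no effect and cells given 10 µM MG132 for full effect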
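Concentration-response series (up to 46 uM) were applied to TMD8 dual-reporter cells for 4 h at 37C with doxycycline. Green/red ratio, after filter-overlap correction, defined %Activity; red signal alone was normalised to basal cells and zero luminescence.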
MBNL1-CUG inh – MBNL1-poly(CUG) RNA binding inhibition; Q9NR56; TR-FRET MBNL1-His/biotin-(CUG)12 binding, 665/545 ratio; Potency, µM (doses to about 57.5 µM), for inactives: at the highest dose activity change, negative = inhibition, hits mostly inhibitors; 280,000 compounds, 0.036% hits; active = well fitted inhibition curve with a large enough effect in the signal ratio, with a control signal flat, not every such curve was filed as active; inconclusive = small, poorly fitted or top-dose-only effect, or effect the other way, or a change in a side signal; inactive = no such curve, though single readings can be large or run the other way; the % refers to the signal ratio; note: % is set by controls: 0 for no effect and ±100 for the full control effect
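Ratiometric TR-FRET (665 over 545 nm, excitation 340 nm) tracks disruption of MBNL1-His/biotin-(CUG)12 complex after 60 min at room temperature, with compounds at 92 nM to 58 uM final.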
Numbers without * were called inactive; i = inactive; ? = inconclusive; . = no result shown; [ ] = remark or other dose. Potency is the fitted concentration of half-maximal effect.

SMILES	gsp antagonist	gsp agonist	ASM inhibitor	BCR signal inh	MBNL1-CUG inh
COc1ccccc1NS(=O)(=O)c1cccc(NC(=O)NCCCl)c1	-5%	?	3%	-2%	-1%
N#Cc1c(-c2ccccc2)cc2nc3ccccc3n2c1N	1%	13%	i	?	23%
O=C1/C(=C/c2ccc(N3CCOCC3)o2)SC(=Nc2ccccc2)N1CCc1c[nH]c2ccccc12	8%	-11%	-20%	?	-13%
COC(=O)c1cccc(Oc2nc3c(c(=O)n(C)c(=O)n3C)n2Cc2ccc(C)cc2)c1	10%	7.9µM*	-15%	.	.
C=CCn1c(SCC(N)=O)nnc1-c1cccc(Br)c1	-1%	-30%	1%	-2%	-8%
O=S(=O)(c1ccc2c(c1)CCN2)N1CCCC1	4%	0%	-1%	3%	.
CCc1nnc(NC(=O)CSc2nnc(-c3cc4ccccc4cc3O)n2CC)s1	28µM*	4%	1%	-17%	9%
COC(=O)[C@H](CC(C)C)N(Cc1ccccc1)S(=O)(=O)N(Cc1ccc(OC)cc1)[C@@H](CC(C)C)C(=O)OC	50µM*	.	2%	5%	.
CC(C)COC(=O)N(C)C[C@@H]1OCc2cnnn2CCCC(=O)N([C@@H](C)CO)C[C@H]1C	.	-1%	.	.	.
Cc1cccc(N2CCN(C(=O)C3CCN(c4ncnc5c4nc4n5CCCCC4)CC3)CC2C)c1 (stereo not given)	40µM*	26%	-1%	?	-10%
NC(=S)c1cc2ccc(O)cc2oc1=O	-2%	2.5µM*	i	?	?
Cc1cc(N2CCN(S(=O)(=O)c3ccc(Cl)cc3)CC2)c2ccccc2n1	50µM*	-4%	-3%	0%	3%
COc1ccc2nnc(-c3ccccc3)n2n1	16%	16µM*	3%	-6%	-9%
COc1cccc(S(=O)(=O)N(C)C[C@@H]2Oc3cc(C#CCN(C)C)ccc3S(=O)(=O)N([C@H](C)CO)C[C@@H]2C)c1	.	-15%	.	.	.
O=C(CSc1nnc(-c2ccccc2F)n1C1CC1)N1CCCC1	.	-27%	.	.	.
COc1ccc(OC)c(C2CC(=O)c3c([nH]c(C(=O)OCC4CCCO4)c3C)C2)c1 (stereo not given)	40µM*	-47%	-8%	-1%	-5%
CC(C)(C)c1ccc(C(=O)NCC(=O)OCC(=O)N2CCCC2)cc1	-5%	16%	-2%	-2%	.
CCn1c(SCC(=O)Nc2sccc2C(N)=O)nnc1C1CC1	50µM*	5%	-5%	4%	.
CCCC(C)NC(=O)c1cc(S(=O)(=O)N2CCCCCC2)ccc1OC (stereo not given)	1%	?	0%	-2%	.
CCOC(=O)c1ccc(N2C(=O)c3n[nH]c(C)c3C2c2ccco2)cc1 (stereo not given)	0%	37%	-1%	?	4%
C=CCN(C(=O)C1CC(=O)N(C2CCCC2)C1)c1nc(-c2ccc(S(C)(=O)=O)cc2)cs1 (stereo not given)	40µM*	5%	-3%	-7%	.
O=c1[nH]n(Cc2ccccc2)c2ccccc12	5%	11%	0%	-1%	2%
CCOC(=O)c1ccc(CN(Cc2ccc(F)cc2)S(=O)(=O)c2ccc(F)c(C(=O)Nc3ccccc3C(F)(F)F)c2)cc1	.	.	.	3%	.
CCN(CC)S(=O)(=O)c1cccc(NC(=O)CCNC(=O)NC23CC4CC(CC(C4)C2)C3)c1	-11%	-2%[15.4 µM]	-6%	?	.
Cc1ccc(/C=C2\SC(=S)N(CCC(=O)NNS(=O)(=O)c3ccccc3)C2=O)cc1	50µM*	-14%[15.4 µM]	-1%	?	9%
SMILES	gsp antagonist	gsp agonist	ASM inhibitor	BCR signal inh	MBNL1-CUG inh
Cc1ccc(Nc2nc(N/N=C/c3c[nH]c4ccccc34)nc(N3CCOCC3)n2)cc1	40µM*	1%[15.4 µM]	.	?	-2%
COc1cc(OCc2ccccc2)c2c(CCC(=O)O)cc(=O)oc2c1	-11%	27%	37%	.	.
CC(=O)c1c(C)[nH]c(C(=O)OCC(=O)Nc2cccc(S(=O)(=O)N3CCCC3)c2)c1C	32µM*	-71%	-13%	-21%	-9%
COc1cc(OC)cc(C(=O)N/N=C/c2ccc(OC)c(COc3ccc(F)cc3)c2)c1	23%	6%[15.4 µM]	-5%	10µM*	-5%
N#C/C(=C\c1cccc(NC(=O)c2ccccc2Cl)c1)C(=O)NCCc1ccccc1	1%	-11%	-7%	21µM*	1%
CCOC(=O)c1c(-c2ccc(OC)c(OC)c2)csc1NC(=O)C1CCCO1 (stereo not given)	25µM*	-4%[15.4 µM]	0%	?	-2%
O=C(COC(=O)c1ccc(Br)o1)Nc1ccc2c(c1)OCCO2	-14%	3%	-1%	?	.
CN(C(=S)Nc1ccc(SC(F)F)cc1)C(c1ccccc1)c1ccccc1	6.3µM*	2%	0%	5%	-2%
C(=N\Nc1nc(Nc2ccccc2)nc(N2CCOCC2)n1)/c1c[nH]c2ccccc12	-24%	1%	-28%	?	19%
CCN(CC(=O)Nc1ccc2c(c1)OCCO2)C(=O)CC(NC(C)=O)c1ccccc1 (stereo not given)	6%	-36%	7%	-12%	.
Cc1ccc(-n2nc3c(N4CCC(C(=O)NCc5cccc(F)c5)CC4)nnc(C)c3c2C)cc1	0%	22%	-3%	-12%	-5%
COCCNC(=O)CN1C(=O)/C(=C/c2ccccc2)Oc2ccc(C(C)(C)C)cc21	28µM*	13%	425%	-1%	16%
CCS(=O)(=O)Nc1cc(OC)c(OC)cc1Cc1nccc2cc(OC)c(OC)cc12	-15%	-8%[15.4 µM]	-1%	?	-6%
COc1cc(NC(c2ccccc2)c2ccccc2)cc(OC)c1OC	11µM*	0%[15.4 µM]	6%	-1%	-5%
Cc1ccc(C(=O)N2CCN(c3ccc(F)cc3)CC2)cc1S(=O)(=O)N1CCCCC1	-10%	-54%	-3%	2%	-9%
COc1ccc(-c2nc3scc(CCNS(=O)(=O)c4ccc(F)cc4F)n3n2)cc1OC	.	.	.	-13%	.
O=C(CSC1=NCCS1)Nc1ccc(F)cc1	8.9µM*	1%	-1%	?	-6%
O=C(NCCNC(=O)c1ccc([N+](=O)[O-])cc1)c1ccncc1	1%	0%[15.4 µM]	-2%	?	?
COc1cccc(NC(=O)Nc2nc(SC(C)(C)C)ns2)c1	40µM*	-44%	-10%	-5%	-2%
CC1Sc2ccc(S(=O)(=O)N3CCC(C(=O)NCC(C)c4ccccc4)CC3)cc2NC1=O (stereo not given)	28µM*	?	-8%	?	2%
COc1ccc(OCc2cc(C(=O)NC3CCOC(C)(C)C3)no2)c2ccccc12 (stereo not given)	.	.	.	0%	?
